A selection: hits, their analogues and other compounds. The true share with any hit is near 3.4%.
GAA850 FXN act – FXN promoter activators, primary screen, cell-based, luciferase luminescence, HEK293 lucGAA850; HEK293 lucGAA850 FXN promoter luciferase reporter, 24 h; percent of 10 µM SAHA response; activation, % at 6 µM; 360,000 tested, 0.56% active; AID 540364, 2011;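 active = activation above the average of all compounds screened plus 3 SD, cutoff fixed separately per campaign, cut at about 7.5% in these data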;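 note: 0% = DMSO wells and 100% = 10 µM SAHA wells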
H9c2 protect – cardioprotection against H2O2-induced cell death, primary screen, uHTS, H9c2 cells, ATPLite luminescence | H9c2 cardiomyocytes, H2O2 injury protection, 2 h | protection from H2O2 cell death, % at 20 µM | 360,000 tested, 0.63% active;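 active = compounds giving at least 50% protection of heart cells from peroxide-induced death in the single-dose screen, raw or plate-pattern-corrected value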;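 note: 0% = DMSO wells with peroxide and 100% = DMSO wells without peroxide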
Gli-Sufu antag – Gli-Sufu pathway antagonists, primary screen, luciferase luminescence, Sufu-KO-LIGHT cells, uHTS; Sufu-KO-LIGHT fibroblasts, Gli luciferase reporter luminescence; inhibition, % at 5 µM; 340,000 tested, 0.74% active; AID 588413, 2011;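 active = inhibition above about 55%, limit read from the data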;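 note: 0% = DMSO-treated cells and 100% = wells with medium but no cells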
GalR3 antag – GalR3 antagonists in HEK293 cells, primary screen, cell-based, fluorescence readout; Galanin receptor type 3 (Homo sapiens), O60755; HEK293 GalR3-CNG cAMP membrane potential fluorescence; galR3 body fused to GalR1 C-terminus; inhibition, % at 3 µM; 360,000 tested, 0.44% active;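 active = inhibition above the screen-wide average plus 3 SD, cut at about 13% in these data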;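 note: forskolin and galanin both at EC90 stimulate the cells; cAMP rise reported by CNG channel membrane potential dye signal; 0% = forskolin plus galanin with DMSO and 100% = forskolin alone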
Target sequence (O60755 1-299 limits assumed): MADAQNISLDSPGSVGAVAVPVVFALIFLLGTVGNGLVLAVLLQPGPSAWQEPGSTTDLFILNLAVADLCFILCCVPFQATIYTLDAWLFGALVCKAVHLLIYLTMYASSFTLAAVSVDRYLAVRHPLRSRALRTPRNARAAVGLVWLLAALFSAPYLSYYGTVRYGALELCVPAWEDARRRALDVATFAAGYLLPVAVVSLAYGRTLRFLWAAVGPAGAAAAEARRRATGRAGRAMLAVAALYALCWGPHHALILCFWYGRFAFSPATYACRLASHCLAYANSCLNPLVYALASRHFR
NR2F2 inh – NR2F2 transcriptional activity inhibitors, primary screen, cell-based, luciferase reporter, HEK293T, luminescence | COUP transcription factor 2 (Homo sapiens), P24468 | HEK293T NGFI-A luciferase reporter | inhibition, % at 8.6 µM | 370,000 tested, 0.7% active | AID 686940, 2013;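 active = inhibition above a per-plate cutoff, mean inhibition of test wells between control levels plus 3 SD, cut at about 38% in these data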;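 note: cells cotransfected with COUP-TFII expression vector driving the NGFI-A reporter; 0% = median of COUP-TF2 test wells and 100% = reporter-only cells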
SMARCA2 activ – SMARCA2 (BRM) function activators, primary screen, cell-based, luminescence, high throughput. MG213 cells, MMTV-luciferase reporter, dexamethasone, overnight. activation, % at 9.1 µM. 370,000 tested, 1% active; in the data active = activation above about 7.8%;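 note: 0% = vehicle wells and 100% = reference activator wells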
The depositor's hits bear a star; . = no result shown.

SMILES	GAA850 FXN act	H9c2 protect	Gli-Sufu antag	GalR3 antag	NR2F2 inh	SMARCA2 activ
OC(CSc1ccccc1)CN1CCN(c2ccc(Cl)cc2)CC1 (stereo not drawn)	0.6	0.2	-23.7	-4.9	-9.1	6.2
CC(=O)n1cc(/C=N/NC(=O)c2sc(C)nc2C)c2ccccc21	1.9	56.5*	-5.2	-2.3	-13.6	0.7
CCOC(=O)CSc1nc2sc(C)c(C)c2c(=O)[nH]1	0.8	51.9*	4.4	-4.5	5.3	-0.9
CCOC(=O)c1c(C)[nH]c(C(=O)COC(=O)c2ccncc2)c1C	1.7	6.5	-3.7	-1.6	-13.0	2.0
Cc1cccc(NC(=O)c2cccnc2)c1	1.0	3.2	1.5	-4.2	-8.7	7.8*
CC(=O)Nc1ccc(Nc2nc(C)nc3c2oc2ccccc23)cc1	3.0	32.6	14.4	-5.4	-12.3	0.7
C=CCN=C1NC(c2ccc(Cl)cc2)C(C(=O)OC)=C(C)N1Cc1cccc(C(F)(F)F)c1 (stereo not drawn)	.	.	.	-9.3	7.3	-4.5
CCN(CC)C(=O)CSc1nc2ccccc2c(=O)[nH]1	1.2	65.1*	-0.4	2.0	-17.6	0.5
Clc1cccc(CNC2CCC23CCCCC3)c1 (stereo not drawn)	.	.	.	.	3.7	.
O=C(Nc1nc(-c2ccccc2)cs1)C1CCCN(S(=O)(=O)c2ccccc2)C1 (stereo not drawn)	-9.3	-7.5	-8.1	-5.0	44.0*	-5.8
O=C(N[C@H](Cc1ccccc1)C(=O)NCc1ccccn1)[C@H]1O[C@@H](n2ccc(=O)[nH]c2=O)[C@H](O)[C@@H]1O	.	.	.	-5.2	0.5	-3.2
COc1ccc(-c2c3c(=O)n(C)c(=O)n(C)c3cn2-c2ccccc2O)cc1	-0.2	-7.7	-8.6	-0.5	-11.1	-3.2
O=C(Nc1ccc2c(c1)OCCO2)C(c1cc2ccccc2o1)N1CCN(c2ccc(C(F)(F)F)cn2)CC1 (stereo not drawn)	.	-2.9	.	1.6	25.0	-4.0
COc1ccc(C#Cc2c(-c3ccccc3OC)oc3ccccc23)cc1	.	.	.	-2.2	-10.3	-1.8
CCCOC(=O)Nc1cc(OC)ccc1[N+](=O)[O-]	2.7	-7.6	-10.0	-5.4	-10.5	0.8
CC(C)(C)N=Cc1c(O)ccc2oc3c(c12)CCCC3	3.9	72.7*	48.0	-7.4	0.5	-0.9
COc1ccc(C(=O)O[C@@H]2CCC[C@@]3(C(=O)N(Cc4ccccc4)c4ccccc43)[C@H]2NC(=O)CCc2ccccc2)cc1OC	.	.	.	.	9.2	-7.0
Cc1ccc(NCc2ccc(O)c3ncccc23)cc1C	-0.8	62.6*	-7.3	-2.1	-7.8	4.0
CC(OC(=O)Cn1[nH]c(=O)c2ccccc2c1=O)C(=O)Nc1ccc(Cl)cn1 (stereo not drawn)	-1.5	51.7*	1.1	0.2	21.0	-4.9
Cc1cc(N(C)/N=C/c2ccccc2O)nc(-c2ccccc2O)n1	-0.2	50.2*	12.6	-7.2	-15.3	-1.3
Nc1ccc(-c2n[nH]c(=O)c3ccccc23)cc1N	0.1	79.5*	29.1	-3.9	4.7	-4.2
CCOc1ccc2nc(SCC(=O)N(C)C)[nH]c2c1	0.5	0.7	-58.1	-1.6	-29.9	7.9*
CCCCCCCCN1C(=O)[C@H](CC(=O)NCCc2ccccc2OC)C[C@@]2(C(=O)OC)CCCCC=C12	.	.	.	0.5	1.7	-1.1
NC(=O)c1cccc(Nc2nc(C(N)COCc3ccccc3)cs2)n1 (stereo not drawn)	0.9	88.0*	.	-5.5	-16.8	-0.8
O=C(c1cc(Cl)cc(Cl)c1)N1CCC(Oc2cccnc2)CC1	.	.	.	.	23.0	-1.0
SMILES	GAA850 FXN act	H9c2 protect	Gli-Sufu antag	GalR3 antag	NR2F2 inh	SMARCA2 activ
c1ccc(OCc2nc3ccccc3s2)cc1	5.6	-8.8	-111.5	-2.9	-41.0	4.1
COc1ccc(-c2csc3nc[nH]c(=O)c23)cc1OC	0.5	0.1	1.5	-5.7	-19.8	-2.6
O=S(=O)(c1ccccc1)N1CCN(c2nc(-c3cccnc3)nc3ccccc23)CC1	-0.7	57.9*	9.7	-4.5	8.3	-2.2
COc1ccc2ccccc2c1C=Nn1c(-c2cc(-c3ccccc3)n[nH]2)n[nH]c1=S	.	.	.	.	-9.6	-2.1
CC1CCN(C(=O)COC(=O)c2n[nH]c(=O)c3ccccc23)CC1	2.5	61.5*	-1.9	-6.1	4.3	0.1
Cc1ccc(C(c2c(C)n(C)n(-c3ccccc3)c2=O)c2c(C)n(C)n(-c3ccccc3)c2=O)s1	-1.0	59.2*	6.7	3.0	17.0	-1.1
CC(/C=C(\NC(=O)c1ccccc1)C(=O)N=Nc1c(O)[nH]c2ccc(C)cc12)=C\c1ccccc1	-5.7	61.5*	28.3	0.0	10.2	0.7
O=C(C=P(c1ccccc1)(c1ccccc1)c1ccccc1)c1ccccc1-c1ccccc1C(=O)C=P(c1ccccc1)(c1ccccc1)c1ccccc1	-13.9	-19.1	85.8*	33.4*	79.8*	-12.1
COc1cc(-c2cc(O)c(-c3ccc4ccccc4n3)c(=O)[nH]2)cc(OC)c1OC	-1.7	62.3*	-5.7	-2.0	-7.2	-2.7
COC(=O)C1=C(C)N(Cc2cccc(C(F)(F)F)c2)C(=NCc2ccc3c(c2)OCO3)NC1c1ccc(F)cc1 (stereo not drawn)	.	.	.	2.8	-5.7	-6.1
O=c1cc(-c2ccc(O)c(-c3c(O)cc(O)c4c(=O)cc(-c5ccc(O)cc5)oc34)c2)oc2cc(O)cc(O)c12	0.0	1.6	-8.7	-3.8	6.4	0.2
CC1(C(=O)NCc2ccccc2)CSCC(=O)N1Cc1ccco1 (stereo not drawn)	.	.	.	-7.7	-3.9	2.7
CCCCc1c(CCC)c(=N)c2ccccc2n1C	-1.6	-10.8	75.9*	-6.5	14.4	-3.5
CCCn1c(O)c(N=NC(=O)CNC(=O)c2cccnc2)c2ccccc21	2.1	5.0	6.9	-10.8	14.9	7.7
COc1cccc(C(=O)Nc2ccc(-c3nc4ccccc4o3)c(O)c2)c1	4.6	1.5	-16.1	-9.1	-6.3	-0.8
O=c1ccsn1Cc1ccccc1	3.1	-36.3	-9.0	-5.7	6.4	1.8
CS(=O)(=O)c1ccc(C(=O)OCC(=O)N2CCN(CCC3CCCCC3)CC2)cc1[N+](=O)[O-]	7.1	-28.6	.	-10.3	2.1	-11.1
O=c1c2ccccc2nc(/C=C/c2cc(Br)ccc2O)n1CCCO	1.3	50.0*	13.1	-8.7	-5.5	-3.4
CC(C)COc1nc2ccccc2c(=O)n1OCC(=O)O	4.5	57.8*	15.8	-0.4	7.3	-0.5
c1cnc2c(c1)ccc1cccnc12	-6.0	59.5*	75.8*	3.2	4.8	-1.8
CC(C)N1C(=O)/C(=C\c2nc3ccccc3c(=O)[nH]2)c2ccccc21	4.7	85.2*	-8.6	2.0	-66.4	6.6
CCN1C(=O)[C@H]2[C@H]3CN=C(SCc4ccc(C#N)cc4)N3[C@@](Cc3ccccc3)(C(=O)OC)[C@H]2C1=O	-1.4	54.8*	0.7	-5.4	-11.1	-1.1

Assay outcomes as filed in PubChem BioAssay.
